Compound activity (PubChem)
The list is not random: actives were taken first. Their share in the collection is about 4.8%.
DAX1 inh-1: inhibitors of human orphan nuclear receptor DAX1 (NR0B1); HEK293 Gal4-DAX1 luciferase reporter, luminescence; inhibition, % at 6.75 µM; 340,000 compounds, 0.99% hits; AID 504766;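 active = inhibition above the mean over all tested compounds plus 3 SD, cut at about 4.2% in these data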;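 also: inhibition shows as a rise in luminescence from relieved DAX1 repression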
Target sequence (P51843 207-470 limits assumed): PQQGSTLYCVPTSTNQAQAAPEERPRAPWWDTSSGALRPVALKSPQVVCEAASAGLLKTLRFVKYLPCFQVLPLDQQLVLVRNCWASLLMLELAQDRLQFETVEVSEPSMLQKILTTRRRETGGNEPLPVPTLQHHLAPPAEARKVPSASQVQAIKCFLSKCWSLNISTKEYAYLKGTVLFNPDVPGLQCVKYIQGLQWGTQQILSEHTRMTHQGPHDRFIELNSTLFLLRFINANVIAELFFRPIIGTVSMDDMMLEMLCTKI
ssDAF12 agonist: activators of S. stercoralis DAF-12 nuclear receptor; HEK293 ssDAF-12/GRIP1 lit1-tk-luc reporter, luminescence; % of 3 µM dafachronic acid response; activation, % at 6.8 µM; 370,000 compounds, 1% hits; AID 652126;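 active = activation above the mean over all tested compounds plus 3 SD, cut at about 0.9% in these data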
hgDAF-12 ag: activates the H. glycines DAF-12 receptor ligand-binding domain; HEK293 GAL4-hgDAF12 UAS-luciferase reporter, agonist luminescence; normalized to butyrate control; activation, % at 6.8 µM; 370,000 compounds, 1.8% hits; AID 687014;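 active = activation above a cutoff set at the mean of all screened compounds plus 3 SD, cut at about 10% in these data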
hcDAF12 agonist: activators of H. contortus DAF-12 nuclear receptor; HEK293 hcDAF-12 lit1-tk-luc reporter, luminescence; 0% DMSO, 100% Δ7-dafachronic acid; activation, % at 6.8 µM; 370,000 compounds, 1.4% hits; AID 652067;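 active = activation above the mean of all tested compounds plus 3 SD, cut at about 5.5% in these data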
SMARCA2 act: SMARCA2 function activation, primary screen; MG213 cells, MMTV-luciferase reporter, dexamethasone, overnight; activation, % at 9.1 µM; 370,000 compounds, 1% hits; AID 652017; in the data active = activation above about 7.8%
DAX1 inh-2: DAX1 (NR0B1) inhibition, primary screen; HEK293T StAR-luciferase reporter, SF-1/DAX-1 repression relief; inhibition, % at 6.8 µM; 370,000 compounds, 1.1% hits; AID 652010;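 active = inhibition above the mean over all tested compounds plus 3 SD, cut at about 3.6% in these data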;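 also: higher inhibition means more luminescence from relief of DAX-1 repression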
DAX1 conf: NR0B1 (human) inhibition, confirmation. shares compounds with DAX1 inh-2. HEK293T StAR-promoter luciferase reporter, SF-1/DAX-1 repression. inhibition, % at 6.8 µM. 2,400 compounds, 87% hits. AID 652134;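 active = inhibition above the average of every tested compound plus 3 SD, cut at about 3.8% in these data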;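 also: active compounds raise luminescence by relieving repression of the StAR reporter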
SF1 mutant ctr: nonselective inhibitor or artifact in SF-1 mutant DAX1 counter-screen; shares compounds with DAX1 inh-2; HEK293 StAR-luciferase, SF-1 AF2 mutant, luminescence; inhibition, % at 6.8 µM; 2,400 compounds, 78% hits; AID 652136;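 active = inhibition above the mean of all tested compounds plus 3 SD, cut at about 3% in these data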
A number is an active result; - = inactive; . = no result shown.

SMILES | DAX1 inh-1 | ssDAF12 agonist | hgDAF-12 ag | hcDAF12 agonist | SMARCA2 act | DAX1 inh-2 | DAX1 conf | SF1 mutant ctr
CCOc1ccccc1N1CC(C(=O)NCCC2=CCCCC2)CC1=O (configuration not stated) | - | - | - | - | - | 5.2 | 4.1 | 3.3
CC(C)(C)c1csc(NC(=O)C2COc3ccccc3O2)n1 (configuration not stated) | - | - | - | - | - | 5.0 | - | -
O=C(Cc1ccccc1)NC1CCCc2c1cnn2-c1ccc(F)cc1F (configuration not stated) | . | - | - | - | . | . | . | .
C[C@H](O)[C@@H]1C(=O)N2CCc3c([nH]c4c(-c5ccccc5)cccc34)[C@@H]2C[C@@H]1N(C)C(=O)c1ccccc1F | . | - | - | - | - | - | . | .
Cc1nccc2oc(=O)c(NC(=O)c3ccc(Cl)cc3)cc12 | - | - | - | - | - | - | . | .
O=C1[C@@H]2Cc3c([nH]c4ccccc34)C(c3ccccc3)N2C(=O)CN1C1CC1 (some centres not stated) | - | - | - | - | - | - | . | .
COC(=O)C1CN(CCO)CCS(=O)(=O)N1Cc1cccc(Cl)c1 (configuration not stated) | . | - | - | - | - | - | . | .
COc1cc2c(c(OC)c1OC)-c1ccc(OC)c(=O)cc1C(NC(=O)c1ccccc1)CC2 (configuration not stated) | - | - | - | - | - | 4.7 | 16 | -
CC[C@@H](C)[C@H](C(CC(=O)N1CCCC1[C@@H](OC)[C@H](C)C(=O)N[C@H](Cc1ccccc1)c1nccs1)OC)N(C)C(=O)[C@H](NC(=O)[C@@H](C(C)C)N(C)C)C(C)C (some centres not stated) | - | - | - | - | - | 7.7 | 29.8 | -
O=[N+]([O-])c1ccccc1S(=O)(=O)Nc1cccc(-c2ccc(N3CCOCC3)nn2)c1 | - | - | - | - | - | 5.2 | 7.0 | 5.2
Cc1ccc(/C=N\NC(=O)c2ccc3c(c2)OCO3)o1 | - | - | - | - | - | 5.2 | - | 2.9
O=C(COc1ccc(Br)cc1Cl)NC(=S)Nc1ccccn1 | 5.2 | - | - | - | - | 4.8 | 16 | 3.0
O=C(Nc1cccc(Cl)c1)c1ccccc1 | - | - | - | - | - | - | . | .
CCN(C(=O)CSc1ncccn1)c1c(N)n(Cc2ccccc2)c(=O)[nH]c1=O | - | - | - | - | - | 4.7 | - | -
[O-]/C(=C(\C(=S)Nc1cccc2ccccc12)[n+]1ccccc1)c1cccs1 | - | - | - | - | - | - | . | .
COc1cccc(C(=O)N2CCC[C@@H]2C(=O)N2CCC[C@@H]2C(=O)NCc2ccccc2)c1 | . | - | - | - | - | - | . | .
CC(=O)NNC(=O)c1[nH]c2ccc(Cl)cc2c1-c1ccccc1 | 5.0 | - | - | - | - | - | . | .
O=C(Nc1nccs1)c1ccc(-c2ccccc2[N+](=O)[O-])o1 | - | - | - | - | - | 5.2 | 7.2 | 6.3
N#Cc1ccccc1S(=O)(=O)N1CCC(C(=O)NCc2ccccc2CN2CCCC2)CC1 | - | - | - | - | - | 5.4 | - | -
O=C(Nc1cccc(O)c1)c1noc2c1CCc1ccccc1-2 | - | - | - | 6.3 | - | 7.0 | 16 | 6.3
Cc1nc2ccc(S(=O)(=O)NCC(=O)NCc3ccc(F)cc3)cc2s1 | . | - | - | - | - | - | . | .
COc1cc(OC)c2c(-c3cccc(-c4ccc(NC(C)=O)cc4)c3)cc(=O)oc2c1 | - | - | - | - | - | 4.8 | 6.3 | -
CC1(C)Oc2ccc(C(=O)N3CCCC3)cc2NC1=O | . | - | - | - | - | - | . | .
C/C(=N\NC(=O)c1ccoc1C)c1ccc(Br)s1 | - | - | - | - | - | 5.8 | - | -
CCN(CC)C(=O)C1=C(C)N(Cc2ccc(F)cc2)C(=O)C(CC(=O)NCc2cccs2)C1 (configuration not stated) | - | - | - | - | - | - | . | .
SMILES | DAX1 inh-1 | ssDAF12 agonist | hgDAF-12 ag | hcDAF12 agonist | SMARCA2 act | DAX1 inh-2 | DAX1 conf | SF1 mutant ctr
CCCC(=O)N1CCCC(c2nc(-c3cccc(OC)c3)no2)C1 (configuration not stated) | 4.7 | - | 12 | - | - | 4.6 | 12 | 5.7
COc1ccc(-c2cc(NC=O)c3ncc(-c4cc(OC)c(OC)c(OC)c4)n3c2)cc1 | . | - | - | - | - | 4.6 | 4.0 | -
COc1ccc(Cn2cc(COC(=O)N3CCCC3)nn2)cc1 | . | - | - | - | - | - | . | .
Nc1ccc(C(=O)Nc2nccs2)cc1 | - | - | - | - | - | 4.8 | 5.1 | 4.7
COC(=O)[C@]12CCCCC=C1N(CCc1ccc(OC)c(OC)c1)C(=O)[C@H](CC(=O)NCc1cccc3ccccc13)C2 | . | - | - | - | - | 4.6 | - | 6.3
CCN(CC)c1ccc(NC(=O)c2cccnc2)cc1 | - | - | - | - | - | - | . | .
CSc1cccc(NC(=O)c2sc3nc4n(c(=O)c3c2C)CCC4)c1 | - | - | - | - | - | 5.1 | - | -
O=C(NNC(=S)Nc1ccc(Cl)cc1)c1ccccc1 | - | - | - | - | - | 4.5 | 7.1 | 4.2
COCCCNC(=O)C[C@H]1C[C@@]2(C(=O)OC)C(=C[C@H](C(C)C)O[C@@H]2C2CC2)N(CCC2=CCCCC2)C1=O | . | - | - | - | - | - | . | .
CCN(CC)CCCC(C)Nc1nccc2cccc(Cl)c12 (configuration not stated) | - | - | - | - | - | - | . | .
COc1ccc(NC(=O)CSc2ncnc3scc(-c4ccc(C)cc4)c23)cc1OC | . | - | - | - | - | - | . | .
O=C(NCC1CCCO1)c1cc2ccccc2cc1O (configuration not stated) | - | - | - | - | - | 5.0 | 6.1 | 4.3
O=C(Nc1ccc([N+](=O)[O-])cc1Cl)c1cc(Cl)ccc1O | - | - | 12 | - | - | 6.7 | - | -
COc1ccc(Cc2c(-c3cccc(Br)c3)nc3ccc(Br)cn23)c(C)c1 | . | - | - | - | - | 5.1 | - | 3.5
CCOC(=O)CC[C@@H]1CC[C@]2(CCCN(S(=O)(=O)C3CCCCC3)C2)O1 | . | - | - | - | - | - | . | .
COC(=O)C1=C(C)N(Cc2ccccc2C(F)(F)F)C(=NCc2ccc3c(c2)OCO3)NC1c1ccccc1C(F)(F)F (configuration not stated) | . | - | - | - | - | - | . | .
c1ccc(CNC2CCC23CCC(c2ccccc2)CC3)cc1 (configuration not stated) | . | - | - | - | - | - | . | .
COc1cc2c(c(OC)c1OC)-c1ccc(NC(=O)c3ccccc3)c(=O)cc1[C@@H](NC(C)=O)CC2 | - | - | - | - | - | - | . | .
CCOC(=O)c1cnc2c(-c3ccccc3)cnn2c1N | - | - | 12 | - | - | 5.6 | 17 | 12
COc1ccc(Cc2nc3ccc(C(=O)N4CCCC4)cc3o2)cc1 | - | 1.1 | 11 | - | - | 8.3 | 9.2 | 3.4
